40 molecules from PubChem BioAssay (EPA / NIEHS) can be followed below.

Inconclusive results are not listed. Activity calls are given as the source filed them. How the source made its calls: active means hit-call score of the fitted dose curve at least 0.9, where 1 is the maximum; inconclusive means response in the unintended direction; inactive means score below 0.9.

Read-out in this test: xenobiotic metabolism (CYP1A2), CYP1A2 (gene 1544)
The test can be described thus: CLD_CYP1A2_6hr: CellzDirect (CLD) Gene Expression Assay for xenobiotic metabolism (CYP1A2) at 6 hours (AID 2283663).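 On AC50: potency is for induction meaning a rise in mRNA above DMSO.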 As to the method: CLD_6hr is a cell-based, multiplexed-readout assay that uses hepatocyte, a human liver primary cell, with measurements taken at 6 hours after chemical dosing in a 96-well plate.CLD_CYP1A2_6hr is one of 16 assay component(s) measured or calculated from the CLD_6hr assay. It is designed to make measurements of mRNA induction, a form of inducible reporter, as detected with chemiluminescence signals by Quantitative Nuclease Protection Assay (qNPA) technology.Data from the assay component CLD_CYP1A2_6hr was analyzed at the endpoint, CLD_CYP1A2_6hr, in the positive analysis fitting direction relative to DMSO as the negative control and baseline of activity. Using a type of inducible reporter, gain-of-signal activity can be used to understand changes in the reporter gene as they relate to the gene CYP1A2. Furthermore, this assay endpoint can be referred to as a primary readout. To generalize the intended target to other relatable targets, this assay endpoint is annotated to the cyp intended target family, where subfamily is xenobiotic metabolism.
Human hepatocyte cultures were treated daily for two consecutive days with fresh dosing solutions containing appropriate concentrations of the 320 ToxCast chemicals (chemical identities were blinded to CellzDirect and other ToxCast collaborators), vehicle control (0.2% DMSO), and positive control inducers as summarized in Table 1. Due to the large number of treatment groups and chemicals examined, the ToxCast chemicals were divided into two groups (spanning two independent cultures of hepatocytes from separate donor preparations (Hu778: ToxCast plates 1 and 2; Hu776: ToxCast plates 3 and 4). Each preparation of human hepatocyte cultures was treated with respective vehicle control, medium only control, set of six positive controls/reference chemicals for the five hepatic receptor pathways, and a subset of eight of the ToxCast chemicals (indoxacarb, pyrithiobac-sodium, norflurazon, cyhalofop-butyl, methomyl, thiram, acetochlor, and propiconazole). These replicate data, coupled with internal replicates designed within the blinded ToxCast chemical library, provided additional data to evaluate interindividual differences between hepatocyte preparations and their potential impact on chemical profiles.Cell morphology and integrity were evaluated using phase-contrast microscopy as an indicator of hepatocyte cell health (Tyson & Green, 1987). Cultures for each treatment group (i.e., media, vehicle [0.2% DMSO], positive control inducers [multiple concentrations], and the ToxCast chemicals [multiple concentrations]) were observed and cell morphology was assessed relative to vehicle control cultures at each harvest time point (0, 6, 24, or 48 h). […] Images were evaluated at the conclusion of the study to assess changes in cell integrity and account for the effects of chemical exposure on uncharacteristic changes in concentration-dependent gene expression profiles. The results from these determinations of apparent cytotoxicity were annotated (yes/no) alongside the corresponding qNPA data for reference.At the conclusion of each treatment period, hepatocyte cultures (96-well) were washed with 1 volume of HBSS, lysed by addition of 25 ul ArrayPlate lysis buffer (HTG, Tucson, AZ), and 70 ul/well of Denaturation Oil, denatured by incubation at 95C for 10 min, and frozen at approximately -70C until analysis by nuclease protection assay (qNPA) (Roberts et al., 2007). For qNPA analysis, cell lysates were thawed at 50C for approximately 30 min, qNPA probes were added, and samples were incubated at 95C for 10 min to begin the detection process by denaturing the target RNA, dissociating the duplexes and secondary structure hybridization. At the conclusion of the hybridization period, S1 nuclease reagent was added to each sample to digest all nonprotected nucleotides at 50C for 60-90 min. […]
Turning to `CNC(=O)ON=C(C)SC`, the call was inactive. As to `CSC1=N[C@@](C)(c2ccccc2)C(=O)N1Nc1ccccc1`, the result was inactive.

`CCc1cccc(C)c1N(C(=O)CCl)C(C)COC` (stereo not given): the molecule was called inactive.

Turning to `CC(C)[C@H](C(=O)O[C@H](C#N)c1cccc(Oc2ccccc2)c1)c1ccc(Cl)cc1`, the outcome was inactive. As to `CCCOCC(=Nc1ccc(Cl)cc1C(F)(F)F)n1ccnc1`, the AC50 was 1.89 µM (active). With `CCOC(=O)COc1cc(-c2nn(C)c(OC(F)F)c2Cl)c(F)cc1Cl`, the result was inactive.

On to `CN(C)NC(=O)CCC(=O)O`, for which the result was inactive. `CC[C@H](C)[C@H]1O[C@]2(C=C[C@@H]1C)C[C@@H]1C[C@@H](C/C=C(\C)[C@@H](O[C@H]3C[C@H](OC)[C@@H](O[C@H]4C[C@H](OC)[C@@H](NC)[C@H](C)O4)[C@H](C)O3)[C@@H](C)/C=C/C=C3\CO[C@@H]4[C@H](O)C(C)=C[C@@H](C(=O)O1)[C@]34O)O2`: the AC50 was 10.5 µM (active). For the molecule `COP(=O)(OC)SCn1c(=O)oc2cc(Cl)cnc21`, the molecule was classed as inactive. Consider `Nc1c(Cl)cc([N+](=O)[O-])cc1Cl`, for which the molecule was called inactive.

Take `CCOP(=S)(OCC)Oc1cc(C)nc(C(C)C)n1`: the AC50 is 0.589 µM (active). In the case of `CNC(=O)Oc1cccc2c1OC(C)(C)O2`, the AC50 is 3.97 µM (active). For the molecule `CCOP(=O)(OCC)Oc1cc(C)nc(C(C)C)n1`, the result was inactive.

Consider `CCOC(=O)CC(SP(=O)(OC)OC)C(=O)OCC` (stereo not given), for which the result was inactive. The same measure, in the same setting: with `CC(C)=CC1C(C(=O)OCN2C(=O)C3=C(CCCC3)C2=O)C1(C)C` (stereo not given) the entry was “inactive”. Consider `N#CSCSC#N`, for which the result was inactive. With `Cc1ccn2nc(S(=O)(=O)Nc3c(F)cccc3F)nc2n1`, the molecule was called inactive. Turning to `FC(F)C(F)(F)OCC(Cn1cncn1)c1ccc(Cl)cc1Cl` (stereo not given), the AC50 was 2.45 µM (active). Consider `COP(=O)(OC)OC(Br)C(Cl)(Cl)Br` (stereo not given), for which the molecule was called inactive. Consider `CCOP(=O)(NC(C)C)Oc1ccc(SC)c(C)c1` (stereo not given), for which the AC50 was 4.22 µM (active).

Take `CCNc1nc(Cl)nc(NC(C)(C)C#N)n1`: the result was inactive. Same read-out and setting: with `CSc1nc(NC(C)C)nc(NC(C)C)n1` the entry was “inactive”; with `CCCSP(=O)(OCC)Oc1ccc(Br)cc1Cl` (stereo not given), “inactive”; with `CSc1nnc(C(C)(C)C)c(=O)n1N`, “inactive”.

In the case of `CN(C)C(=O)Nc1cccc(C(F)(F)F)c1`, the outcome was inactive. Consider `CNc1cnn(-c2cccc(C(F)(F)F)c2)c(=O)c1Cl`, for which the AC50 is 38.7 µM (active). As to `COc1cccc(C(=O)NN(C(=O)c2cc(C)cc(C)c2)C(C)(C)C)c1C`, the call was inactive. Turning to `CC(C)N(C(=O)SCC(Cl)=C(Cl)Cl)C(C)C`, the molecule was called inactive. Still for that read-out and setting: in the case of `CCCSP(=O)(OCC)SCCC` it was “inactive”; in that of `CC1=NNC(=O)N(/N=C/c2cccnc2)C1`, “inactive”. As for `CCC(=O)Nc1ccc(Cl)c(Cl)c1`, the half-maximal activity concentration (AC50) was 8.75 µM (active). On to `COP(=O)(NC(C)=O)SC` (stereo not given), for which the call was inactive. On the same count and under the same terms, in the case of `CCOP(=S)(Oc1cnc(C(C)(C)C)nc1)OC(C)C` (stereo not given) it was “inactive”; in that of `CN(C)[C@@H]1C(=O)C(C(N)=O)=C(O)[C@@]2(O)C(=O)C3=C(O)c4c(O)cccc4[C@@](C)(O)[C@H]3[C@H](O)[C@@H]12`, “inactive”; in that of `CC(COc1ccc(Oc2ccccc2)cc1)Oc1ccccn1` (stereo not given), “inactive”. Regarding `CCOP(=S)(OCC)Oc1ccc([N+](=O)[O-])cc1`, the AC50 is 2.19 µM (active).

Regarding `CCC(=NOC/C=C/Cl)C1=C(O)CC(C2CCOCC2)CC1=O` (stereo not given), the call was inactive. Turning to `C[Si](Cn1cncn1)(c1ccc(F)cc1)c1ccc(F)cc1`, the molecule was called inactive. With `CC(C1CC1)C(O)(Cn1cncn1)c1ccc(Cl)cc1` (stereo not given), the AC50 was 0.00638 µM (active). With `CN1COCN(Cc2cnc(Cl)s2)C1=N[N+](=O)[O-]`, the result was inactive.

The term AC50 denotes the midpoint of the concentration-response curve, whichever way the signal moves.
